Compounds without any hit were thinned out: in the full panel of roughly 83,000, 20% have a hit.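 The test compound was applied at a single concentration to cells in 96-well plates for 48 hours, and percent growth was recorded.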 Values without a mark were called inactive. The source made the active and inactive calls. The calls were made as follows: active = growth percent below 10; inactive = the rest.

Among the test systems are NCI-H23 lung; NCI-H226 lung; NCI-H322M lung; HOP-62 NSCLC; NCI-H460 lung; HOP-92 NSCLC; NCI-H522 lung; A549/ATCC NSCLC; 786-0 renal; COLO 205 colon; DU-145 prostate; K-562 leukemia; MALME-3M melanoma; MDA-MB-231 breast; RXF 393 renal; SF-268 CNS; SF-539 CNS; UACC-257 melanoma; M14 melanoma; SF-295 CNS.
What all share (assay): NCI-60 one-dose screen, 48 h (100 = growth as untreated, 0 = no growth, -100 = all killed)
Settings in all cases: 10 µM unless noted

On to `CC1(C)C(=O)/C(=C\c2ccc(C(F)(F)F)cc2)C[C@]2(C)[C@H]3CC[C@@H]4[C@H]5[C@H](C(=O)/C=C/c6ccc(C(F)(F)F)cc6)CC[C@]5(CO)CC[C@@]4(C)[C@]3(C)CC[C@@H]12`, for which the growth in the assay with NCI-H23 lung is 100%; in the assay on NCI-H226 lung, 91.4%; in the assay on NCI-H322M lung it was 101%; in the assay with HOP-62 NSCLC it was 101%; with NCI-H460 lung, 99.4%; with HOP-92 NSCLC, 93.7%. The growth with NCI-H522 lung is 97.9%; in the assay on A549/ATCC NSCLC, 90.6%; with 786-0 renal, 107%; in the assay on COLO 205 colon it was 115%; with DU-145 prostate, 109%; in the assay with K-562 leukemia, 86.9%. In addition, the growth was 96.2% in the assay on MALME-3M melanoma; 98.4% with MDA-MB-231 breast; 103% in the assay with RXF 393 renal; 89.7% in the assay on SF-268 CNS; 93.7% in the assay with SF-539 CNS; 101% with UACC-257 melanoma. In the assay with M14 melanoma, the growth was 93.1%.
For the compound `COc1cc(-c2nn(-c3cccc(NC(=O)Nc4cc(C(F)(F)F)cc(C(F)(F)F)c4)c3)cc2-c2ccncc2)ccc1Cl`, the growth in the assay with NCI-H23 lung is -3.3% (active); in the assay on NCI-H226 lung it was 8.68% (active); in the assay on NCI-H322M lung, 26.1%; in the assay on HOP-62 NSCLC, -77.6% (active); with NCI-H460 lung, -49.7% (active); with HOP-92 NSCLC, -50.2% (active). The growth was -34.4% (active) with NCI-H522 lung; -23.8% (active) in the assay on A549/ATCC NSCLC; -71.1% (active) in the assay on 786-0 renal; -98.7% (active) in the assay with COLO 205 colon; 3.89% (active) in the assay on DU-145 prostate; -10.7% (active) with K-562 leukemia. Moreover, the growth is -10.7% (active) in the assay on MALME-3M melanoma; -92% (active) with MDA-MB-231 breast; -68.1% (active) with RXF 393 renal; -46.3% (active) with SF-268 CNS; -53.5% (active) in the assay with SF-539 CNS; -45.1% (active) in the assay on UACC-257 melanoma. Further, in the assay on M14 melanoma, the growth was -42.1% (active).
As for `N=C(N)c1ccc(-c2ccc(-c3cncc4ccccc34)s2)cc1F`, the growth in the assay on NCI-H23 lung was -67.9% (active); with NCI-H226 lung, -64% (active); in the assay with NCI-H322M lung, -67.6% (active); in the assay with HOP-62 NSCLC it was -83.3% (active); in the assay on NCI-H460 lung it was -72.4% (active); in the assay on HOP-92 NSCLC, -87.1% (active). Moreover, the growth with NCI-H522 lung was -90.5% (active); in the assay with A549/ATCC NSCLC, -76.8% (active); in the assay on 786-0 renal, -91.2% (active); with COLO 205 colon it was -85.6% (active); in the assay with DU-145 prostate, -91% (active); in the assay on K-562 leukemia it was -50.6% (active). For the same compound, the growth in the assay on MALME-3M melanoma was -81% (active); in the assay on MDA-MB-231 breast, -85.2% (active); in the assay on SF-268 CNS, -74.4% (active); with SF-295 CNS, -95.1% (active); with SF-539 CNS it was -97.7% (active); with UACC-257 melanoma, 111%. For the same compound, the growth in the assay on M14 melanoma is 96.3%.
Regarding `O=C(Nc1cccc(-n2cc(-c3ccncc3)c(-c3ccc(Cl)c(O)c3)n2)c1)Nc1cc(C(F)(F)F)cc(C(F)(F)F)c1`, the growth in the assay on NCI-H23 lung was -7.93% (active); in the assay with NCI-H226 lung, 1.17% (active); in the assay with NCI-H322M lung it was 5.11% (active); with HOP-62 NSCLC, -86.1% (active); in the assay on NCI-H460 lung, -55.7% (active); in the assay with HOP-92 NSCLC it was -45.8% (active). The growth in the assay on NCI-H522 lung is -50.1% (active); in the assay on A549/ATCC NSCLC it was -32.4% (active); with 786-0 renal, -46.8% (active); in the assay with COLO 205 colon, -97.3% (active); in the assay on DU-145 prostate, -28.2% (active); with K-562 leukemia it was -19.5% (active). For the same compound, the growth is -23% (active) with MALME-3M melanoma; -88.9% (active) in the assay on MDA-MB-231 breast; -66.7% (active) in the assay with RXF 393 renal; -36.4% (active) in the assay with SF-268 CNS; -63% (active) with SF-539 CNS; -50.9% (active) in the assay with UACC-257 melanoma. Besides, the growth in the assay with M14 melanoma is -37.2% (active).
`COc1ccc(-c2c(N)n[nH]c2-c2cc(OC)c3c(c2)OCCO3)cc1`: the growth with NCI-H23 lung was 87.6%; with NCI-H226 lung it was 93.3%; with NCI-H322M lung it was 107%; in the assay with HOP-62 NSCLC, 78.3%; in the assay on NCI-H460 lung, 83%; in the assay on HOP-92 NSCLC, 87.6%. In addition, the growth was 12.5% in the assay on NCI-H522 lung; 56% in the assay on A549/ATCC NSCLC; 88.9% with 786-0 renal; 66.8% with COLO 205 colon; 96.1% in the assay with DU-145 prostate; 12.1% in the assay with K-562 leukemia. Besides, the growth in the assay with MALME-3M melanoma was 39.3%; in the assay with MDA-MB-231 breast it was 87.7%; in the assay on RXF 393 renal, 74%; in the assay with SF-268 CNS, 79.9%; in the assay on UACC-257 melanoma, 88.1%; with M14 melanoma, 65.2%.
As for `Cc1ccc(-c2nc(C(Cl)Cl)n3nc(-c4ccccc4)cc3n2)cc1`, the growth with NCI-H23 lung is 47.3%; in the assay with NCI-H226 lung, 88%; in the assay with NCI-H322M lung, 83.3%; in the assay with HOP-62 NSCLC, 3.61% (active); with NCI-H460 lung, 15.5%; in the assay on HOP-92 NSCLC, -8.47% (active). Moreover, the growth in the assay with NCI-H522 lung is 100%; with A549/ATCC NSCLC it was 12%; in the assay on 786-0 renal, 17.8%; with COLO 205 colon, 6.05% (active); with DU-145 prostate, -9.74% (active); in the assay with K-562 leukemia it was 21.2%. The growth with MALME-3M melanoma was 74.7%; with MDA-MB-231 breast, 11.5%; in the assay with SF-268 CNS, 8.85% (active); with SF-295 CNS, 66.2%; in the assay on SF-539 CNS, 29.8%; in the assay with UACC-257 melanoma it was 94.1%. Also, the growth with M14 melanoma is 95.7%.
On to `COc1cc(-c2nn(-c3cccc(NC(=O)c4cccc(C(F)(F)F)c4)c3)cc2-c2ccncc2)ccc1Cl`, for which the growth in the assay with NCI-H23 lung is 24.7%; in the assay with NCI-H226 lung, 36.2%; in the assay with NCI-H322M lung, 58.1%; in the assay with HOP-62 NSCLC, 22.9%; in the assay on NCI-H460 lung, 4.83% (active); in the assay with HOP-92 NSCLC, -5.59% (active). The growth with NCI-H522 lung is -42.3% (active); in the assay with A549/ATCC NSCLC, 7.4% (active); in the assay with 786-0 renal it was 29.8%; with COLO 205 colon it was 7.11% (active); in the assay on DU-145 prostate, 2.16% (active); in the assay on K-562 leukemia it was 6.11% (active). Also, the growth in the assay with MALME-3M melanoma was 10.1%; in the assay with MDA-MB-231 breast it was 4.67% (active); with RXF 393 renal, -42.8% (active); in the assay with SF-268 CNS it was 30.5%; in the assay with SF-539 CNS it was -48.8% (active); with UACC-257 melanoma, 34.5%. Moreover, the growth in the assay on M14 melanoma was 12.3%.
Take `Cc1[nH]c2ccc(F)cc2c1CCNC(=O)C1CCN(C(=O)c2ccccc2)C1` (stereo unspecified): the growth was 88.6% [25 µM] with NCI-H23 lung; 90.2% [25 µM] in the assay on NCI-H226 lung; 61.8% [25 µM] with NCI-H322M lung; 93.3% [25 µM] with HOP-62 NSCLC; 101% [25 µM] in the assay on NCI-H460 lung; -0.166% [25 µM] (active) with HOP-92 NSCLC. Further, the growth was 95.1% [25 µM] with NCI-H522 lung; 97.8% [25 µM] in the assay on A549/ATCC NSCLC; 89.9% [25 µM] with 786-0 renal; 101% [25 µM] in the assay on COLO 205 colon; 87.6% [25 µM] with DU-145 prostate; 91.9% [25 µM] in the assay on K-562 leukemia. Also, the growth is 73.3% [25 µM] in the assay on MALME-3M melanoma; 82% [25 µM] in the assay with MDA-MB-231 breast; 85.1% [25 µM] in the assay with SF-268 CNS; 96.4% [25 µM] with SF-295 CNS; 83% [25 µM] with SF-539 CNS; 99.6% [25 µM] with UACC-257 melanoma. In addition, the growth in the assay on M14 melanoma is 98.8% [25 µM].
